Holding throughout (experiment): Primary qHTS to identify gynecologic anti-cancer compounds using libraries of approved drugs and bioactive compounds (AID 1345084); further: nearly all actives have a fitted effect of over 55% in size
A general note: Quantitative high-throughput screening tests each substance at several concentrations.

Assay [1] relates to C33A. The conditions noted are these: Gynecologic cancer cell panel viability, ATPlite luminescence, 48 h; series mostly up to 57.5 µM. The essentials: (§1)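 Cell viability after 48 h drug treatment, ATPlite luminescence readout; five doses.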
(In ATP-based viability assays light output follows the ATP content of the culture.)

The subject of assay [2] is CAOV3. The conditions noted are these: Gynecologic cancer cell panel viability, ATPlite luminescence, 48 h; series mostly up to 57.5 µM. The essentials:
as §1

Assay [3] deals with HeLa. The conditions noted are these: Gynecologic cancer cell panel viability, ATPlite luminescence, 48 h; series mostly up to 57.5 µM. The essentials:
as §1

The test system of assay [4] is JEG-3. Particulars: Gynecologic cancer cell panel viability, ATPlite luminescence, 48 h; series mostly up to 57.5 µM. The essentials:
as §1

The test system of assay [5] is OV90. The conditions noted are these: Gynecologic cancer cell panel viability, ATPlite luminescence, 48 h; series mostly up to 57.5 µM. Put shortly: as §1
The subject of assay [6] is Hek293T. Particulars: Gynecologic cancer cell panel viability, ATPlite luminescence, 48 h, control line for the selectivity index; series mostly up to 57.5 µM. Put shortly:
as §1

Assay [7] deals with PA-1. The conditions noted are these: Gynecologic cancer cell panel viability, ATPlite luminescence, 48 h; series mostly up to 57.5 µM. Put shortly: as §1
The subject of assay [8] is Tov-21-G. Particulars: Gynecologic cancer cell panel viability, ATPlite luminescence, 48 h; series mostly up to 57.5 µM. The essentials: as §1
Assay [9] concerns CASKI. The conditions noted are these: Gynecologic cancer cell panel viability, ATPlite luminescence, 48 h; series mostly up to 57.5 µM. The essentials:
as §1

For assay [10], the system named is Es-2. Particulars: Gynecologic cancer cell panel viability, ATPlite luminescence, 48 h; series mostly up to 57.5 µM. Put shortly: as §1
Assay [11] deals with SKOV3. Particulars: Gynecologic cancer cell panel viability, ATPlite luminescence, 48 h; series mostly up to 57.5 µM. Put shortly:
as §1

The subject of assay [12] is Tov112D. The conditions noted are these: Gynecologic cancer cell panel viability, ATPlite luminescence, 48 h; series mostly up to 57.5 µM. Put shortly: as §1

The structures appear in SMILES notation. Results filed as inconclusive are left out. A number with no mark means an inactive call. Activity calls are given as the source filed them. The call rests on the fitted dose curve; in most records, active means well fitted cell-killing curve with a large enough effect; inconclusive means small, poorly fitted or top-dose-only effect, or effect the other way; inactive means flat fitted curve, though single readings scatter.
On the % scale 0 is the no-effect control and ±100 the full control effect; potency means the concentration at half of the fitted maximal effect.

With `CC1(C)CC(NC(=O)C(=O)Nc2ccc(Br)cc2)CC(C)(C)N1`, the Potency entry in [1], in assay [2], in [4] and in assay [5] was “inactive” each time. Moreover, in assay [3], the Potency is 14100 nM (active).

`O=C(c1ccc(/C=C/c2n[nH]c3ccccc23)cc1)N1CCNCC1`: the Potency result in assay [1], in assay [2] and in [6] was “inactive” throughout. For the same compound, the Potency is 2240 nM (active) in assay [3], 8910 nM (active) in [5] and 8910 nM (active) in assay [7].

Regarding `CN(C)C/C=C/C(=O)Nc1cc2c(Nc3ccc(F)c(Cl)c3)ncnc2cc1OC1CCOC1` (stereo unspecified), the results for the Potency in assay [1], in [2] and in [8] were 20000 nM (active), 10000 nM (active) and 5620 nM (active), respectively. Besides, the Potency entry in assay [4] is “inactive”.

As to `C=C1C[C@]23C[C@H]1CC[C@H]2[C@@]12CC[C@H](O)[C@@](C)(C(=O)O1)[C@H]2[C@@H]3C(=O)O`, the Potency entry in assay [1], in assay [9], in assay [10], in [3], in assay [6] and in assay [4] was “inactive” in each case. The Potency entry in assay [5], in assay [7], in assay [11], in [8] and in assay [12] was “inactive” throughout.

For `CC1=CC(=O)CC(C)(CO)C1(O)/C=C/C(C)O[C@@H]1O[C@H](CO)[C@@H](O)[C@H](O)[C@H]1O` (stereo partly specified), the Potency result in assay [1], in assay [9], in assay [10], in assay [3], in assay [6] and in assay [4] was “inactive” throughout. Further, the Potency entry in assay [5], in assay [7], in assay [11], in [8] and in assay [12] was “inactive” throughout.

In the case of `C[C@@H]1O[C@@H](O[C@H]2[C@H](O)[C@@H](O)[C@H](OC[C@H]3O[C@@H](OC(=O)[C@]45CCC(C)(C)C[C@H]4C4=CCC6[C@@]7(C)CC[C@H](O[C@@H]8OC[C@H](O)[C@H](O[C@@H]9O[C@H](CO)[C@@H](O)[C@H](O)[C@H]9O)[C@H]8O)[C@@](C)(CO)C7CC[C@@]6(C)[C@]4(C)CC5)[C@H](O)[C@@H](O)[C@@H]3O)O[C@@H]2CO)[C@H](O)[C@H](O)[C@H]1O` (stereo partly specified), the activity change, negative = cytotoxicity was 0.512% [at 6.55 µM] in assay [1]; -0.125% [at 6.55 µM] in assay [9]; -1.94% [at 6.55 µM] in assay [10]; 8.6% [at 6.55 µM] in assay [3]; -5.57% [at 6.55 µM] in [6]; 16.9% [at 6.55 µM] in [4]. Also, the activity change, negative = cytotoxicity is 13.6% [at 6.55 µM] in assay [5]; 8.25% [at 6.55 µM] in [7]; 11.5% [at 6.55 µM] in [11]; 8.55% [at 6.55 µM] in assay [8]; -0.716% [at 6.55 µM] in assay [12].

For the compound `COc1cc(C(=O)O)ccc1OC1OC(CO)C(O)C(O)C1O` (stereo unspecified), the Potency entry in assay [1], in assay [9], in [10], in assay [3], in assay [6] and in assay [4] was “inactive” in each case. Besides, the Potency result in assay [5], in assay [7], in assay [11], in [8] and in assay [12] was “inactive” in each case.

Turning to `COc1ccc([C@H]2CNC(=O)C2)cc1OC1CCCC1`, the Potency entry in assay [1], in assay [9], in [10], in [3], in assay [6] and in [4] was “inactive” throughout. The Potency entry in assay [5], in assay [7], in assay [11], in [8] and in [12] was “inactive” throughout.

Turning to `COc1ccc(C(=O)C2CCN(CC(=O)N(Cc3nc4c(c(=O)[nH]3)COCC4)CC3CC3)CC2)cc1`, the Potency result in [1], in assay [9], in assay [10], in assay [3], in assay [6] and in assay [4] was “inactive” each time. For the same compound, the Potency entry in assay [5], in assay [7], in [11], in [8] and in [12] was “inactive” throughout.

`CCOC(=O)C(CCc1ccccc1)NC1CSC(c2cccs2)CN(CC(=O)O)C1=O` (stereo unspecified): the Potency entry in assay [1], in assay [9], in assay [10], in assay [3], in assay [6] and in assay [4] was “inactive” each time. Moreover, the Potency entry in assay [5], in [7], in [11], in [8] and in assay [12] was “inactive” in each case.

As to `C/C1=C\CCC(C)CCO[C@@H]2O[C@H](CO[C@@H]3OC[C@H](O)[C@H](O)[C@H]3OC1=O)[C@@H](O)[C@H](O)[C@H]2O` (stereo partly specified), the Potency result in [1], in assay [9], in [10], in [3], in assay [6] and in assay [4] was “inactive” throughout. In addition, the Potency result in assay [5], in assay [7], in assay [11], in [8] and in assay [12] was “inactive” each time.

Consider `Cc1noc(=O)c2ccc(NC(=O)C(O)(CC(C)(C)c3cccc4c3OCC4)C(F)(F)F)cc12` (stereo unspecified), for which the Potency result in assay [1], in [9], in assay [10], in [3], in assay [6] and in assay [4] was “inactive” in each case. Besides, the Potency result in [5], in [7], in [11], in [8] and in assay [12] was “inactive” each time.

For the compound `O=C(O)/C=C/c1ccc(-c2ccc(O)c(C34CC5CC(CC(C5)C3)C4)c2)cc1`, the Potency in assay [1] was 1580 nM (active); in assay [9] it was 1780 nM (active); in assay [10], 631 nM (active); in assay [3] it was 8910 nM (active); in assay [6], 2000 nM (active); in assay [4], 2820 nM (active). Also, the Potency is 10000 nM (active) in [5]; 2240 nM (active) in assay [7]; 631 nM (active) in assay [11]; 794 nM (active) in [8]; 1410 nM (active) in assay [12].

Turning to `O=C(O[C@H]1[C@@H]2C=CO[C@@H](O[C@@H]3O[C@H](CO)[C@@H](O)[C@H](O)[C@H]3O)[C@@H]2[C@@]2(CO)O[C@@H]12)c1ccccc1`, the Potency entry in [1], in [9], in assay [10], in assay [3], in assay [6] and in [4] was “inactive” each time. Besides, the Potency entry in assay [5], in assay [7], in assay [11], in assay [8] and in [12] was “inactive” throughout.

(Values after PubChem BioAssay (NCATS).)
